This is a sample that favours compounds with a hit; in the whole collection about 18% have one here.
DT40 TDP1 no CPT = qHTS for Inhibitors of human tyrosyl-DNA phosphodiesterase 1 (TDP1): qHTS in cells in absence of CPT; DT40 Tdp1-/- hTDP1 cells, no CPT, ATP luminescence, 48 h; Potency, µM (top dose mostly 46.2 µM), for inactives: at the highest dose activity change, negative = growth inhibition, usual class: inhibitors; actives 15% (n = 420,000); AID 686978, 2013; further: potency means the concentration at half of the fitted maximal effect; on the % scale 0 is the no-effect control and ±100 the full control effect; nearly all actives have a fitted effect of over 55% in size
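Readout: luminescence from CellTiter-Glo after 30 min in the dark at RT. Cells: DT40 Tdp1-/- with stable hTDP1, 400/well. Exposure: compounds alone, ≥48 hr, 37 °C.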
TGFb inhibitor = blocks TGF-b signaling; HepG2 CAGA-GFP TGF-b/SMAD3 reporter, GFP fluorescence, 18 h; TGF-beta stimulated, 500 pg/mL final; actives 1.2% (n = 410,000); Potency, µM (titrated, usually from 46.1 µM), for inactives: at the highest dose activity, negative = inhibition, usual class: inhibitors; further: potency means the concentration at half of the fitted maximal effect; on the % scale 0 is the no-effect control and ±100 the full control effect; nearly all actives have a fitted effect of over 65% in size
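Inhibition of TGF-beta-driven CAGA-GFP reporter expression in HEPG2 cells is measured by cellular GFP fluorescence after 18 h stimulation with 500 pg/mL recombinant TGF-beta in 1% FBS medium at 37 degrees C.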
HepG2 viability = HepG2 cytotoxicity, counter-screen for TGF-b inhibitors | AID 588856 | actives 0.76% (n = 410,000) | HepG2 CAGA-GFP viability, ATP luminescence, 18 h | Potency, µM (series often up to 46.1 µM), without a hit: at the highest dose activity change, negative = cytotoxicity, actives largely listed as cytotoxic; further: potency means the concentration at half of the fitted maximal effect
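HepG2 CAGA-GFP cells (1000/well, DMEM with 1% FBS) received compound, then TGF-beta at 500 pg/mL final, and were incubated 18 hours at 37 degrees C. Viability was read by CellTiter-Glo luminescence. Media-only wells were set as complete cell-killing and DMSO as no toxicity.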
TDP1 inh = blocks human tyrosyl-DNA phosphodiesterase 1. recombinant TDP1, AlphaScreen DNA substrate cleavage. Potency, µM (series often up to 130 µM), without a hit: at the highest dose activity change, negative = inhibition, actives largely listed as inhibitors. actives 0.28% (n = 350,000). AID 485290; further: potency means the concentration at half of the fitted maximal effect; on the % scale 0 is the no-effect control and ±100 the full control effect; nearly all actives have a fitted effect of over 40% in size
Target sequence (Q9NUW8 whole entry, looked up): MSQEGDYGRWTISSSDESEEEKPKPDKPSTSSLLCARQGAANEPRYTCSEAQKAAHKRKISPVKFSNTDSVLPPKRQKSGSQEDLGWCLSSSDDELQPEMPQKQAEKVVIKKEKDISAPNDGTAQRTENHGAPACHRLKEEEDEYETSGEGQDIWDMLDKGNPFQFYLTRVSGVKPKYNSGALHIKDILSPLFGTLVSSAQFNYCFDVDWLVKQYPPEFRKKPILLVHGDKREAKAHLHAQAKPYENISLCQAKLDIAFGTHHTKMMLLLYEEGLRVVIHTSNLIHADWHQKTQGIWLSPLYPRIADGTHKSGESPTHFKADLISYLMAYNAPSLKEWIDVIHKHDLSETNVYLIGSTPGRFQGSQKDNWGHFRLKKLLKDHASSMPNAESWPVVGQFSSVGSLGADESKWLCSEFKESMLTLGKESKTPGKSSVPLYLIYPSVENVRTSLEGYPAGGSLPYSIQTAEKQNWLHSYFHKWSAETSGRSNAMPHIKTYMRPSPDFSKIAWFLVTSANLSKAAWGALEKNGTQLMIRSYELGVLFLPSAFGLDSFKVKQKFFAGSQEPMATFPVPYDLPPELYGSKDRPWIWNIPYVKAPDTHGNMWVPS
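Tdp1 1 nM final; 15 min RT w/ cpd; substrate 15 nM, 5 min; beads 10 ug/ml, 10 min; AlphaScreen read. Neg ctrl: no enzyme.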
IL-1B inflam inh = blocks inflammasome-driven IL-1 beta release; activity change, % at 57.5 µM; THP-1 LPS/ATP IL-1B secretion, AlphaLISA, 16 h; stronger effect = lower value; actives 4.7% (n = 360,000); in the data active means activity change below about -50%; inconclusive means mostly about -30% to -49%; further: on the % scale 0 is the no-effect control and ±100 the full control effect
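Secreted IL-1B measured by AlphaLISA bead assay after 16 h compound exposure of THP-1 cells; compounds (final up to 57.5 uM) added 1 h before LPS (250 ng/mL) and ATP (1.25 mM) stimulation; lower signal means less secretion.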
TDP1 cell CPT = growth inhibition of DT40 Tdp1-/-;hTDP1 cells with camptothecin (screen for TDP1 inhibitors); Potency, µM (top dose mostly 46.2 µM), without a hit: top-dose activity change, negative = growth inhibition, actives largely listed as inhibitors; actives 12% (n = 420,000); chicken DT40 Tdp1-/-;hTDP1 cells + 20 nM CPT, ATP luminescence, 48 h; further: potency means the concentration at half of the fitted maximal effect; on the % scale 0 is the no-effect control and ±100 the full control effect; nearly all actives have a fitted effect of over 55% in size
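Chicken DT40 Tdp1-/- cells stably complemented with human TDP1 were seeded at 400 cells/well in medium containing 20 nM camptothecin, exposed to pin-transferred compounds, and grown at 37 °C for at least 48 hr. Viability was read as ATP luminescence.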
An asterisk follows results filed as active; ? = inconclusive; nt = no result given; [ ] = dose if it differs, or a comment. Unless noted, the call rests on the fitted dose curve; in most records, active means well fitted curve in the direction sought with a large enough effect; inconclusive means small, poorly fitted or top-dose-only effect, or another doubt; inactive means no such curve, though single readings can be large; an effect the other way counts as inactive or inconclusive.

SMILES | DT40 TDP1 no CPT | TGFb inhibitor | HepG2 viability | TDP1 inh | IL-1B inflam inh | TDP1 cell CPT
CC(=NNC(=S)Nc1ccccc1)c1ccccn1 | 0.116µM* | ? | -38.2% | nt | ? | 0.0259µM*
NC(=O)c1ccc(NC(=O)CN2CCN(c3ccccc3)CC2)cc1 | 1.7% | 1.4% | 0.7% | nt | -9.0 | 17.0%
CCc1c(OC(C)=O)c2ccccc2n(C)c1=O | 0.7% | 1.9% | -26.3% | 5.8% | -2.0 | -21.0%
COc1cccc(Cn2c(=O)c(-c3cccc(Cl)c3)nc3cncnc32)c1 | -17.9% | nt | nt | nt | nt | -24.8%
CCOC(=O)c1c(C)n(S(=O)(=O)c2ccc(C)cc2)c2ccc(NS(=O)(=O)c3ccc(C)cc3)cc12 | 20.6µM* | 1.2% | -0.7% | nt | nt | 18.4µM*
C=CC[C@@H](CC(=O)N[C@@H](CO)Cc1ccccc1)C(=O)N[C@H](COC(=O)[C@H](CC=C)CC(=O)OC(C)(C)C)Cc1c[nH]c2ccccc12 | 20.6µM* | ? | -14.7% | -4.2% | -29.0 | ?
COc1cccc(CNC(=O)c2ccc(Cn3c(SCc4ccccc4)nc4cccnc43)cc2)c1 | ? | -66.1% | -21.7% | -6.2% | nt | 8.2µM*
CC1(C)CC(N2CCCCC2)=CC(=[N+]2CCCCC2)C1 | 0.184µM* | 0.0% | -15.8% | 6.9% | -70.1* | 0.146µM*
C=Cc1ccc(Cn2c(=O)n(C)c(=O)c3sccc32)cc1 | ? | -2.8% | -4.5% | nt | -26.8 | 3.66µM*
COc1cccc(C(=O)NCC2(c3ccccc3)CCCC2)c1OC | 9.2µM* | -19.3% | -16.1% | nt | 18.0 | 18.4µM*
O=C(NCc1cccnc1)C1CC(c2ccc(Cl)c(Cl)c2)=NO1 (stereo not drawn) | 20.6µM* | -22.7% | -20.9% | nt | 33.7 | ?
COc1ccc(CC(=O)NNC(=O)COc2ccc(C)cc2)cc1S(=O)(=O)N1CCOCC1 | -4.9% | 8.0% | 15.0% | 1.1%[0.505 µM] | 10.6 | -6.5%
CCc1nc2c(OCC(=O)c3ccc(Cl)cc3Cl)cccn2c1N(C=O)Cc1ccc(OC)cc1 | 18.4µM* | ? | -27.1% | nt | 1.4 | 23.1µM*
CCC(=O)Nc1ccccc1-c1nc2ccccc2n(CC(=O)Nc2ccccc2OC)c1=O | 5.8µM* | -4.8% | 5.5% | -5.7% | nt | 5.8µM*
COC(=O)C(Cc1c[nH]c2ccccc12)N1CCS(=O)(=O)CC1 (stereo not drawn) | -21.9% | 7.9% | 3.4% | 2.7% | 10.3 | 1.0%
COc1ccc(-c2nc3c(C)cc(Br)cn3c2Cc2cccc(Cl)c2)cc1OC | ? | ? | -19.2% | nt | ? | ?
CN(C)CC1CCCCC1OC(=O)/C=C/c1ccccc1 (stereo not drawn) | -11.1% | 3.2% | -2.2% | 1.9% | ? | -7.7%
c1cncc(-c2cncnc2NCc2cccs2)c1 | -9.5% | nt | nt | nt | nt | 9.1%
O=[N+]([O-])c1cc(/C=N/Nc2nc3ccccc3[nH]2)c(O)cc1O | 4.61µM* | ? | -11.2% | 5.7% | 61.1 | 4.61µM*
O=C(NCc1ccco1)c1cc(-c2ccccn2)nc2ccccc12 | -19.3% | -0.2% | -1.3% | 4.2% | 22.1 | -12.3%
CCCN1CNc2c(c(=O)[nH]c(=S)n2Cc2ccc(OC)c(OC)c2)C1 | -9.8% | nt | nt | -0.2% | nt | -5.3%
CC(Oc1ccccc1)C(=O)Nc1ccc(F)c(S(=O)(=O)N2CCOCC2)c1 (stereo not drawn) | -26.5% | -3.3% | -2.7% | 10.6% | -9.5 | -29.6%
CC(=O)c1c(C)nn(CC(O)COc2ccc3c(c2)CCC3)c1C (stereo not drawn) | 15.8µM* | -2.9% | -46.9% | 6.9% | ? | ?
S=C(NCCc1ccccc1)N1CCn2cccc2C1c1cccnc1 (stereo not drawn) | ? | 0.0% | 0.3% | 6.0% | -66.0* | ?
NNC(=O)Cn1c(-c2nonc2N)nc2ccccc21 | 2.3% | 3.7% | -7.3% | 3.0% | -5.4 | -26.1%
SMILES | DT40 TDP1 no CPT | TGFb inhibitor | HepG2 viability | TDP1 inh | IL-1B inflam inh | TDP1 cell CPT
COc1ccc(NC(=O)Cn2cnc3ccc(S(=O)(=O)N4CCC(C)CC4)cc3c2=O)cc1OC | ? | ? | -12.5% | 1.9% | nt | 25.9µM*
COc1ccc(-c2c(C#N)c(N)nc3c2c(=O)n(C)c(=O)n3C)cc1 | 13µM* | 20.0% | -6.8% | 1.7% | 12.8 | ?
COc1ccc(N2CCN(C(=O)c3ccc(-c4nc(COc5ccccc5)c(C)o4)cc3)CC2)cc1 | -11.9% | 5.6% | 7.3% | 5.6% | nt | -16.9%
C#CC(C)(CC)NC(=O)Cn1nnc(-c2ccc(S(C)(=O)=O)cc2)n1 (stereo not drawn) | -5.5% | 20.3% | 17.4% | 4.9% | -3.7 | -0.1%
CNc1nc(N2CCCN(C)CC2)nc2cc(OC)c(OC)cc12 | 11.2µM* | nt | nt | nt | nt | 14.1µM*
Nc1nonc1-c1nc2ccccc2n1CC(=O)Nc1ccc(F)cc1 | 9.2µM* | 1.9% | -8.6% | nt | nt | 14.6µM*
Cc1ccc(NC(=O)c2cccc(-n3cnnn3)c2)cc1Cl | -16.0% | 0.1% | -3.6% | -0.4%[56.1 µM] | 0.0 | -17.8%
O=C(Nc1ccc(F)c(F)c1)c1cnn2c1NC(=C1CC1)C=C2C(F)(F)F | -14.6% | 15.7% | 20.4% | nt | nt | -15.1%
CCCCC/C=C\CC(O)/C=C/c1cccc(CC(O)CCCCO)n1 (stereo not drawn) | nt | nt | nt | -12.9%[56.1 µM] | nt | nt
NC(=O)c1ccccc1NC(=O)C1CCCN(c2ncnc3onc(-c4ccc(F)cc4)c23)C1 (stereo not drawn) | 14.6µM* | 1.1% | -13.6% | 0.0% | nt | 13µM*
CCN1CCC(N2CCN(c3ccc(Cl)cc3)CC2)CC1 | -18.7% | 22.9% | -24.1% | nt | 12.0 | 4.6%
CCOc1ccc(S(=O)(=O)NCCc2sc(-c3ccc(C)cc3)nc2C)cc1 | 16.4µM* | ? | -34.8% | 9.9% | nt | ?

Compound activity deposited in PubChem by National Center for Advancing Translational Sciences (NCATS).
